This test addresses Polyadenylate-binding protein 1 (Homo sapiens) (UniProt P11940). Description: blockers of PABP interaction with poly(A) – biochemical, fluorescence polarization, uHTS, primary screen (AID 2014).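 Further: calls also rest on retests at 20 µM and on dose response follow-up.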 The settings on record: PABP-poly(A) RNA binding, stronger effect = higher value. In general terms: Fluorescence polarisation rises when a labelled molecule tumbles more slowly, as on binding a larger partner.

SMILES strings stand for the structures. Hit rate of the full screen: of about 290,000 compounds, about 3,000 (1%) were called active. How the calls were made is not given here. The full list was thinned out, with actives kept by preference.

Chain of Polyadenylate-binding protein 1 (Homo sapiens) (P11940 whole entry, looked up): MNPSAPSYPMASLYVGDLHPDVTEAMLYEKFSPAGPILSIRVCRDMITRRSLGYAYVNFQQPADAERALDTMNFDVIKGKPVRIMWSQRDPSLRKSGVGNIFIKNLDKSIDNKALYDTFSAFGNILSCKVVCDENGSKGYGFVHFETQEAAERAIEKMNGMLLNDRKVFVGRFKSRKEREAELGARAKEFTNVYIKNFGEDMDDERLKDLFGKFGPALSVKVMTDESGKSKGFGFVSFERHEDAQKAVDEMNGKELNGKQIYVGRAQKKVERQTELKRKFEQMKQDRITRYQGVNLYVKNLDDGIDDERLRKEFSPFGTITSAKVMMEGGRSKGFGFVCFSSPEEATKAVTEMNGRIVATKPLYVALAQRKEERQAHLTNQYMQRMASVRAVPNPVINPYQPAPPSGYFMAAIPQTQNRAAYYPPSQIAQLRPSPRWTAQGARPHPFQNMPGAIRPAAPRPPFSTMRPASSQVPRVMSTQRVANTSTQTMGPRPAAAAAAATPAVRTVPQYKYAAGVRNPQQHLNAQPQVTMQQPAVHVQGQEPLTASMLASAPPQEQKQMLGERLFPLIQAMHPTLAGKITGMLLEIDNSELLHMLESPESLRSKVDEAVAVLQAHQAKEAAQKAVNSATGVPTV

On to `Cc1ccc(C(=O)Nc2nnc(-c3cccs3)s2)cc1C`, for which the inhibition – broadly, the relative decrease from the control value, in per cent – (at 35 µM) was 4.7% (inactive).
For the compound `CC1=C(C(=O)OCC2CCCCC2)C(c2ccc(F)cc2)NC(=O)N1` (stereo not given), the inhibition (at 35 µM) is 0.3% (inactive).
Same read-out and setting: to `Cc1cc2c(cc1C)[n+](C)cn2CC(O)COCC1CC=CCC1` (stereo not given) belongs 77.8% (active); to `COc1ccc(S(=O)(=O)c2c[nH]c(=S)[nH]c2=O)cc1Cl`, 26% (inactive); to `CC(C)(C)NC(=O)CSc1nnc(NC(=O)CCc2ccccc2)s1`, -1.7% (inactive).
Consider `COc1ccc(NS(=O)(=O)c2ccc(N3CCOCC3)c(NC(=O)c3ccccc3Br)c2)cc1`, for which the inhibition (at 35 µM) is 3.8% (inactive).
Same read-out and setting: in the case of `O=C1CC(c2ccccc2)C(=O)N1c1cccc(O)c1` (stereo not given) it was -5.5% (inactive).
In the case of `CCc1nc2cccnc2n1-c1ccc(C(=O)O)cc1`, the inhibition is, setting by setting: (at 35 µM) 73.7% (active); (confirmation repeats, at 20 µM) 87.5%.
With `Cc1ccnc2nc(C(=O)Nc3nnc(-c4ccccc4)o3)nn12`, the inhibition is -1.8% (active) (at 35 µM) and 82.4% (confirmation repeats, at 20 µM).
For the compound `O=C(N/N=C/c1ccc([N+](=O)[O-])o1)c1cccc(S(=O)(=O)N2CCOCC2)c1`, the inhibition is -5% (inactive) (at 35 µM) and 12.9% (confirmation repeats, at 20 µM).
As to `COc1cccc(/C=C2/SC(=S)N(CC(=O)NC3C=CS(=O)(=O)C3)C2=O)c1` (stereo not given), the inhibition (at 35 µM) is 8.2% (inactive).
The same measure, in the same setting: in the case of `Cc1ccc(C(=O)COC(=O)CCN2C(=O)C3C4CCC(C4)C3C2=O)cc1C` (stereo not given) it was -12.4% (inactive).
On the same count and under the same terms, in the case of `O=C(NCc1ccccc1)C1CCN(C(=O)Cc2ccccc2)CC1` it was 0% (inactive); in that of `Cc1ccc(CCCOC(=O)C[N+]2(C)CCCCC2)cc1`, 50.6% (active).
Still for that read-out and setting: in the case of `Cc1ccc(CNC(=O)Cc2cn(C)c3ccccc23)cc1` it was 6.1% (inactive).
With `O=C(/C=C/c1ccco1)NC(=S)N1CCCCC1`, the inhibition (at 35 µM) was 1.1% (inactive).
Still for that read-out and setting: in the case of `Cc1ccc(C)c(C(C)NC(=O)C2CCCO2)c1` (stereo not given) it was 102% (active).
Same read-out and setting: to `Cc1ccnc(N2C(=O)c3ccc([N+](=O)[O-])cc3C2=O)c1` belongs 47.5% (inactive).
Same read-out and setting: to `NC(=O)c1sc2nc3c(c(-c4ccccc4)c2c1N)CCC3` belongs -3.5% (inactive); to `Cc1c(CC(=O)NCCCCCC(=O)O)c(=O)oc2cc3occ(-c4ccccc4)c3cc12`, 15.4% (inactive).
As for `CCCCC(=O)Nc1ccc2c(c1)OCCO2`, the inhibition (at 35 µM) was -6.8% (inactive).
In the case of `Cc1ccc(-c2nn(-c3ccccc3)cc2/C=C2\SC(=S)N(CCCCCC(=O)O)C2=O)o1`, the inhibition runs as follows: (at 35 µM) 35.4% (active); (confirmation repeats, at 20 µM) 54.4%.
As to `O=c1ccn(Cc2ccccc2Cl)cc1`, under “at 35 µM”, the inhibition was 7.8% (inactive).
The same measure, in the same setting: in the case of `CCN(C(=O)CSc1nnc(-c2ccncc2)o1)c1ccccc1` it was -2.5% (inactive).
Regarding `CC(NC(=O)CCCC1CCCCC1)c1ccc(S(N)(=O)=O)cc1` (stereo not given), the inhibition (at 35 µM) was -0.5% (inactive).
For the compound `COc1ccc(Cc2nnc(NC(=O)Cc3cccs3)s2)cc1`, the inhibition (at 35 µM) is 72.4% (active).
The same measure, in the same setting: to `Cc1cccc(C(=O)NNC(=O)CSc2nnc(C(C)C)n2C)c1` belongs 0.1% (inactive); to `COc1cc(/C=N\Nc2ccc([N+](=O)[O-])cn2)ccc1OCC(=O)O`, 13.3% (inactive); to `COc1cccc(/C=C2\Sc3ccc(C(=O)NCC4CCCO4)cc3N(C)C2=O)c1` (stereo not given), 8.6% (inactive).
With `CS(=O)(=O)C1=NN2C(=N)/C(=C\c3ccc(OCCOc4ccccc4)cc3)C(=O)N=C2S1`, for the setting “at 35 µM”, the inhibition was 16.8% (inactive).
Still for that read-out and setting: to `CCn1cc(C(=O)N2CC(C)CC(C)C2)c(=O)c2cc(S(=O)(=O)N3CCCC3)ccc21` (stereo not given) belongs -11.3% (inactive); to `CCCSc1nc(NCc2ccco2)c2c3c(sc2n1)COC(C)(CC)C3` (stereo not given), 9.5% (inactive).
Regarding `COc1cccc(NC(=O)CSc2nnc(Cc3ccc(OC)c(OC)c3)o2)c1`, the inhibition (at 35 µM) was 14.4% (inactive).
Regarding `CC(C)Cc1nnc(NC(=O)CCc2ccccc2)s1`, for the setting “at 35 µM”, the inhibition is -7.4% (inactive).
Consider `CCOc1ccc(Br)cc1S(=O)(=O)N1CCC(C(=O)O)CC1`, for which the inhibition (at 35 µM) is -2.2% (inactive).
In the case of `CC(=O)NS(=O)(=O)c1ccccc1`, where the note is “at 35 µM”, the inhibition was 8.1% (inactive).
On to `CCCC1=Nc2cc(C(=O)NCCN3CCCC3)ccc2Sc2ccccc21`, for which, for the setting “at 35 µM”, the inhibition is -16.5% (inactive).
Turning to `O=C(OCc1cc(Cl)ccc1OC(F)F)c1cccnc1`, the inhibition is, setting by setting: (at 35 µM) 16.1% (active); (confirmation repeats, at 20 µM) 81.2%.
Regarding `C[C@@H](NC(=O)[C@@H]1Cc2ccccc2CN1)C(=O)NC1CCCC1`, where the note is “at 35 µM”, the inhibition was 21% (inactive).
`COC(=O)/C=C\C(=O)Nc1cccc([N+](=O)[O-])c1`: where the note is “at 35 µM”, the inhibition was 9.4% (inactive).
Same read-out and setting: to `CCOc1ccc(N(C)S(=O)(=O)c2cnc[nH]2)cc1` belongs -4.6% (inactive); to `COc1ccc(N2CCN(C(=O)c3ccccc3NC(=O)C3=C(C)OCCS3)CC2)cc1`, -6.5% (inactive).
In the case of `COc1ccc(-c2oc3ncnc(NCCCO)c3c2-c2ccc(OC)cc2)cc1`, the inhibition (at 35 µM) is 7.6% (inactive).
Take `CCc1ccccc1NC(=O)c1cc(-c2ccc3c(c2)OCO3)on1`: the inhibition (at 35 µM) was 3.5% (inactive).
The same measure, in the same setting: to `CCOC(=O)/C=c1\s/c(=C\c2ccccc2OC)c(=O)n1CC(=O)N1CCOCC1` belongs 7.9% (inactive).

The values above are taken from PubChem BioAssay AID2014 (Sanford-Burnham Center for Chemical Genomics, 2009).
